Reference: PubChem BioAssay AID602431 (Southern Research Specialized Biocontainment Screening …, 2012)
Results with a measured potency or affinity are listed apart. Results filed as inconclusive are left out. Calls of active or inactive are those of the source. How the calls were made is not given here.

assay: Vero cell cytotoxicity, cytotoxicity control for M. tuberculosis inhibitor project, purified and synthesized samples, set 8 (AID 602431); settings: series mostly up to 100 µM

| SMILES | outcome |
| --- | --- |
| O=C(CSc1nc2ccccc2c(=O)[nH]1)NC1CCOCC1 | inactive |
| CC(C)CCNC(=O)CSc1nc2ccccc2c(=O)[nH]1 | inactive |
| O=C(NCc1ccc(C(=O)N2CCN(c3ccccc3)CC2)cc1)NC1CCCCC1 | inactive |
| COCCNC(=O)CSc1nc2ccccc2c(=O)[nH]1 | inactive |
| O=C(c1ccc(CNc2c(N3CCCC3)c(=O)c2=O)cc1)N1CCN(c2ccccc2)CC1 | inactive |
| CC(C)CCNC(=O)CSc1nc2c(c(=O)[nH]1)CCCC2 | inactive |
| O=C(CSc1nc2c(c(=O)[nH]1)CCCC2)NC1CCCCC1 | inactive |
| O=C(CSc1nc2c(c(=O)[nH]1)CCC2)NC1CCCCC1 | inactive |
| O=C(c1ccc(CNc2c(N3CCOCC3)c(=O)c2=O)cc1)N1CCN(c2ccccc2)CC1 | inactive |
| O=C(c1ccc(CNc2c(N3CCOCC3)c(=O)c2=O)cc1)N1CCC(c2ccccc2)CC1 | inactive |
| COC(=O)C(Cc1ccccc1)NC(=O)CSc1nc2ccccc2c(=O)[nH]1 (configuration not stated) | inactive |
| CC(C)CCNC(=O)CSc1nc2c(c(=O)[nH]1)CCCCC2 | inactive |
